Inconclusive results are not listed. Activity calls are given as the source filed them. How the source made its calls: active means hit-call score of the fitted dose curve at least 0.9, where 1 is the maximum; inconclusive means response in the unintended direction; inactive means score below 0.9.

The nature of this assay: ACEA_AR_antagonist_AUC_viability: ACEA Biosciences xCELLigence Real-Time Cell Analysis on Androgen Receptor Antagonism for Viability (AID 2283776).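 Further: hits lower the growth signal relative to DMSO meaning cytotoxicity.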 On the procedure:
ACEA_AR_antagonist is a cell-based, single-readout assay that uses 22Rv1, a human prostate cancer cell line, with measurements taken at 80 hours after chemical dosing in a 384-well plate, although TO5 and TO6 (mc0.srcf) used a 96-well plate. Differences in plate size can be ignored given data normalization.ACEA_AR_80hr is one of two assay component(s) measured or calculated from the […] assay. It is designed to make measurements of real-time cell-growth kinetics, a form of growth reporter, as detected with electrical impedance signals by Real-Time Cell Electrode Sensor (RT-CES) technology.Data from the assay component ACEA_AR_antagonist_AUC_viability was analyzed in the positive analysis fitting direction relative to DMSO as the negative control and baseline of activity. Using a type of growth reporter, loss-of-signal activity can be used to understand changes in the viability. Furthermore, this assay endpoint can be referred to as a secondary readout, because this assay has produced multiple assay endpoints where this one serves a viability function. To generalize the intended target to other relatable targets, this assay endpoint is annotated to the cell cycle intended target family, where the subfamily is cytotoxicity.
The xCELLigence system Multi-E-Plate stations were used to measure the time-dependent response to chemicals. Each compound was tested in an eight-point, 1:4 serial dilution series starting at a maximum final concentration of 100 uM. A maximum starting concentration of 0.5% DMSO was present in the 100 uM chemical samples and was diluted along with the test article dilution series. The screen was performed in biological duplicate using two separate, 96-well, E-Plates 96 for each dilution series (n = 2). Positive controls (MG132 and testosterone) and a negative control (assay media) were tested in quadruplicate on each testing plate. Then, 0.5% and 0.125% DMSO were tested in duplicates in each plate to serve as solvent controls for the 2 highest concentrations of testing compounds: 100 uM and 25 uM. Reference compounds were tested with 8 concentrations with 1:5 serial dilutions. All screening was carried out by ACEA Biosciences, Inc. (San Diego, CA). 22Rv1 cells purchased from ATCC were maintained in media supplemented with 10% fetal bovine serum (FBS). Before screening, 22Rv1 cells were preconditioned in assay medium. Cells were then detached and seeded in E-Plates 96 in assay medium. After overnight monitoring of growth once every hour, compounds were added to […] cells and remained in the medium until the end of the experiment. Cellular responses were then recorded once every 5 min for the first 5 h, and once every hour for an additional 100 h.
For `CC(C)(O)C(=O)Nc1ccc([N+](=O)[O-])c(C(F)(F)F)c1`, the AC50 was 10.9 µM (active). As to `Cc1cc(O)ccc1Cl`, the call was inactive. Still for that read-out and setting: with `COS(=O)(=O)OC` the entry was “inactive”; with `Cc1ccccc1O`, “inactive”; with `c1ccc(-c2ccccc2)cc1`, “inactive”. With `CCOCCOC(C)=O`, the outcome was inactive. Regarding `O=C(NC(=O)c1c(F)cccc1F)Nc1cc(Cl)c(OC(F)(F)C(F)F)c(Cl)c1`, the AC50 is 42.2 µM (active). With `O=S(=O)(O)C(F)(F)C(F)(F)C(F)(F)C(F)(F)C(F)(F)C(F)(F)F`, the compound was classed as inactive.

On to `Oc1ccc(C(c2ccc(O)cc2)(C(F)(F)F)C(F)(F)F)cc1`, for which the call was inactive. With `CCOP(=S)(OCC)SCSC(C)(C)C`, the AC50 is 59.6 µM (active). The same measure, in the same setting: with `CCC(C)c1cc([N+](=O)[O-])cc([N+](=O)[O-])c1O` (stereo not given) the figure was 12 µM (active); with `Cc1ccccc1CO[C@@H]1C[C@@]2(C(C)C)CC[C@]1(C)O2`, 63.6 µM (active).

With `Clc1ccc(C(Cl)(Cl)Cl)cc1`, the result was inactive. In the case of `ClC1=C(Cl)[C@]2(Cl)[C@@H]3[C@@H](Cl)[C@H]4O[C@H]4[C@@H]3C1(Cl)C2(Cl)Cl`, the AC50 was 68.9 µM (active). For `C=CC(=O)NCNC(=O)C=C`, the compound was called inactive. Still for that read-out and setting: with `C1CC2OC2CC1C1CO1` (stereo not given) the entry was “inactive”. In the case of `CO/C=C(/C(=O)OC)c1ccccc1COc1cccc(C(F)(F)F)n1`, the AC50 is 50 µM (active).

For `CN(C)c1nc(=O)n(C2CCCCC2)c(=O)n1C`, the call was inactive. In the case of `O=C(O)C(F)(F)C(F)(F)C(F)(F)C(F)(F)C(F)(F)C(F)(F)C(F)(F)C(F)(F)F`, the AC50 was 72 µM (active). On to `CCCCCCCCOC(=O)c1ccccc1C(=O)OCCCCCCCC`, for which the call was inactive. On to `Clc1ccc(C(c2ccccc2Cl)C(Cl)(Cl)Cl)cc1` (stereo not given), for which the AC50 was 12.8 µM (active). Still for that read-out and setting: under `Cc1cc2c3c(c1)C(c1ccccc1)=N[C@@H](NC(=O)c1ccncc1)C(=O)N3CC2` stands 50 µM (active). Take `C=CC(N)=O`: the result was inactive.

Consider `O=C(N[C@H]1CN2CCC1CC2)c1cc2ccoc2cn1`, for which the call was inactive. Regarding `c1cc2ccc3cccc4ccc(c1)c2c34`, the AC50 is 21.4 µM (active). Consider `Cc1cccc([N+](=O)[O-])c1`, for which the result was inactive.

In the case of `CCCCCCCCCC[N+](C)(C)CCCCCCCCCC`, the AC50 is 6.84 µM (active). Turning to `CC1=C2C[C@H]3[C@@H](CC=C4C[C@@H](O)CC[C@@]43C)[C@@H]2CC[C@]12O[C@@H]1C[C@H](C)CN[C@H]1[C@H]2C`, the compound was classed as inactive. For the compound `O=C(NC(=O)c1cc(F)c(F)cc1Cl)Nc1cc(F)ccc1N1CCC(C(=O)O)CC1`, the call was inactive.

Consider `COc1ccc(O)c(C(C)(C)C)c1`, for which the AC50 was 71 µM (active). For the compound `Nc1ccc(-c2ccc(N)cc2)cc1`, the outcome was inactive.

With `ClC1=C(Cl)[C@]2(Cl)[C@@H]3[C@H]4C[C@H]([C@@H]5O[C@H]45)[C@@H]3[C@@]1(Cl)C2(Cl)Cl`, the AC50 was 22.5 µM (active). As to `CCC(C)(c1ccc(O)cc1)c1ccc(O)cc1`, the AC50 is 42.4 µM (active). Consider `CCNc1nc(NC(C)C)nc(SC)n1`, for which the result was inactive. Take `CC(C)(c1ccccc1)c1ccc(O)cc1`: the AC50 was 13.3 µM (active). Still for that read-out and setting: under `NS(=O)(=O)C(F)(F)C(F)(F)C(F)(F)C(F)(F)C(F)(F)C(F)(F)C(F)(F)C(F)(F)F` stands 59.4 µM (active); under `CCCCCCOC(=O)c1ccccc1C(=O)OCCCCCC`, 50 µM (active). With `CCC(C)(CC)c1cc(NC(=O)c2c(OC)cccc2OC)on1`, the compound was called inactive. The same measure, in the same setting: under `O=S(=O)(O)C(F)(F)C(F)(F)C(F)(F)C(F)(F)F` stands “inactive”. As for `CC(C)C(=O)OCC(C)(C)C(OC(=O)C(C)C)C(C)C` (stereo not given), the AC50 was 90.1 µM (active).

What is called AC50 is the concentration giving half of the maximal activity seen.

These data come from PubChem BioAssay (EPA / NIEHS).
